Measurements reported in PubChem BioAssay AID504332 (National Center for Advancing Translational Sciences (NCATS), 2011).
The whole screen tested about 350,000 compounds, of which about 31,000 (8.9%) were called active. Not shown: some 15% with an inconclusive outcome. The entries come from a sample that favours actives as a whole. Where a call stands in place of a potency, no number is given. Values without a mark were called inactive. Calls follow the shape of the dose curve; as a rule, active = well fitted inhibition curve with a large enough effect; inconclusive = small, poorly fitted or top-dose-only effect; inactive = no such curve, though single readings can be large or run the other way.

molecular target: Histone-lysine N-methyltransferase EHMT2 (Homo sapiens) (UniProt Q96KQ7); experiment: qHTS Assay for Inhibitors of Histone Lysine Methyltransferase G9a; conditions: G9a H3K9 monomethylation, AlphaScreen, 2 h; series mostly up to 59 µM; also: nearly all actives have a fitted effect of over 75% in size
Sequence (Q96KQ7 913-1193 limits assumed): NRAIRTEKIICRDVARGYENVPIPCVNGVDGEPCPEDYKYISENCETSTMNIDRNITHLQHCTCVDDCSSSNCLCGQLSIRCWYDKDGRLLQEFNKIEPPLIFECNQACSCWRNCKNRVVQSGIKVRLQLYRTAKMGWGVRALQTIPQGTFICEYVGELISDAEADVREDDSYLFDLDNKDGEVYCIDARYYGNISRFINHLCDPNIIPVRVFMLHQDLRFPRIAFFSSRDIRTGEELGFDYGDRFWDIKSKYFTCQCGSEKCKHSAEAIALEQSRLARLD
Summary of the method: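 Compounds were preincubated with 20 nM G9a for 15 min, after which biotinylated H3K9 peptide (500 nM) and SAM (20 uM) started a 2 h room-temperature reaction. Monomethylated product was quantified by antibody-based AlphaScreen chemiluminescence.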
Potency is read from the fitted curve at half-maximal effect.

Row | SMILES | Potency | activity, negative = inhibition
1 | O=C(NC1CC1)c1ccc2c(c1)NC(=O)c1ccccc1S2 | inactive | 
2 | CCCN(CCC)CCCNC(=O)Cn1ncc2c3ccccc3n(Cc3ccccc3)c2c1=O | inactive | 
3 | O=C(CSc1nc(=O)[nH]c2c1CCCC2)Nc1cc(C(F)(F)F)ccc1Cl | inactive | 
4 | O=C(NN1C(=O)C2C3C=CC(C3)C2C1=O)c1ccco1 (configuration not stated) | 12.6 µM (active) | 
5 | CCC(=O)Nc1ccc2nc(SCC(=O)N3CCc4ccccc43)sc2c1 | inactive | 
6 | COc1ccc(C)cc1NC(=O)COCc1cc(-c2cccs2)on1 | inactive | 
7 | Cc1cc(NC(=O)COc2ccccc2C#N)no1 | inactive | 
8 | CCCNC(=O)C(CC)n1nc(CC)n2c(cc3oc(C)cc32)c1=O (configuration not stated) | inactive | 
9 | Cc1ccc(-c2nc(-c3ccncc3)no2)c(C)c1 | inactive | 
10 | COCCCn1c(SCC(=O)Nc2oc(C)c3c(C)n[nH]c(=O)c23)nc2sc3c(c2c1=O)CCC3 | 6.31 µM (active) | 
11 | COc1ccccc1OCc1nc2ccccc2s1 |  | 17.1% [at 12.7 µM]
12 | Cc1ccn2cc(-c3nonc3C)cc2c1 | 10 µM (active) | 
13 | O=S(=O)(c1ccc(Br)c2ccccc12)N1CCOCC1 |  | 24.5% [at 0.501 µM]
14 | CCN(C(=O)COC(=O)C1CCN(S(=O)(=O)c2ccc(C)c(C)c2)CC1)C1CCS(=O)(=O)C1 (configuration not stated) |  | 7.98% [at 2.33 µM]
15 | COc1ccc(-c2[nH]ncc2CN(Cc2nccn2C)C(C)C)cc1F | inactive | 
16 | CCN(CC)S(=O)(=O)c1cccc(-c2n[nH]c(=S)n2/N=C/c2ccc(C(=O)OC)cc2)c1 | 1.41 µM (active) | 
17 | O=C(Cc1ccccc1)Nc1ccc(C(=O)Nc2ccccc2C(=O)O)cc1 | inactive | 
18 | COc1cc(OC)c(N2CC(C(=O)Nc3cc(Cl)ccc3N3CCOCC3)CC2=O)cc1Cl (configuration not stated) | inactive | 
19 | CN(C)c1ccc(-c2nnc(-c3cccnc3)o2)cc1 | inactive | 
20 | O=C(Nc1cccc(O)c1)c1ccc(C(=O)c2ccccc2)o1 | inactive | 
21 | CCOC(=O)c1c(-c2ccc(C)cc2)csc1/N=C(\C)C1=C(O)c2ccccc2C1=O | 28.2 µM (active) | 

Row | SMILES | Potency | activity, negative = inhibition
22 | CCN(CC)CCN(C(=O)c1cc(Cl)sc1Cl)c1nc2cc3c(cc2s1)OCO3 | 50.1 µM (active) | 
23 | COc1ccc(NC(=O)N2CCCC(C(=O)Nc3ccccc3OC)C2)cc1 (configuration not stated) | inactive | 
24 | COc1ccc(F)cc1S(=O)(=O)Nc1ccc2c(c1)OCO2 | inactive | 
25 | Cc1ccccc1Nc1scc(-c2ccc(Br)cc2)[n+]1-c1ccccc1C | 20 µM (active) | 
26 | O=C(CSc1nnc(-c2cccs2)n1-c1ccccc1)NCc1ccco1 |  | -5.59% [at 12.7 µM]
27 | COc1ccc(OCc2ccc(-c3nc4ccccc4c(=O)n3N)o2)cc1 |  | 14.4% [at 2.33 µM]
28 | Cc1nc2ccccc2c(=O)n1NC(=O)c1ccc(Cl)c([N+](=O)[O-])c1 |  | -4.51% [at 2.33 µM]
29 | CCOc1ccc(-c2nnc3ccc(SC)nn23)cc1 | inactive | 
30 | CCC1CCCCN1C(=O)Cn1c(=O)n(CCCCCC(=O)NCc2ccccc2)c(=O)c2sccc21 (configuration not stated) | inactive | 
31 | O=c1n(Cc2cccc(C(F)(F)F)c2)c2ccccc2c2nc(-c3ccccc3)nn12 | inactive | 
32 | Cc1ccc(C(=O)NCCNC(=O)c2ccccc2)cc1 | inactive | 
33 | COC(=O)C1=C(C)N(C(C)c2ccccc2)C(=O)/C1=C\c1ccco1 (configuration not stated) | 35.5 µM (active) | 
34 | COc1ccc(CS(=O)/C(Cl)=C(/Cl)C(=O)Nc2ccc(OC)nc2)cc1 (configuration not stated) | 11.2 µM (active) | 
35 | Cc1nc2ccccc2c(-c2ccccc2)c1C(=O)c1ccccc1 | inactive | 
36 | N#Cc1ccc(N2Cc3ccccc3/C2=N/C(=O)Nc2ccc(Cl)cc2)cc1 | inactive | 
37 | N#Cc1cnn2cc(CCN3CCOCC3)c(-c3ccc(F)cc3)nc12 |  | 5.85% [at 102 µM]
38 | Cc1ccc(C)c(Cn2c(CCCNC(=O)C3CCCCC3)nc3ccccc32)c1 | inactive | 
39 | Cc1ccc2nc(/C(C#N)=C/c3ccccc3F)[nH]c2c1 | inactive | 
40 | O=C(OCC(=O)N1CCCCCC1)c1cnc(Cl)c(Cl)c1 | inactive | 
41 | O=C(N/N=C/c1cccc([N+](=O)[O-])c1)c1ccncc1 |  | 25.8% [at 102 µM]
42 | COc1ccccc1NC(=O)C1=C(C)Nc2ncnn2C1c1sccc1C (configuration not stated) | inactive | 

Row | SMILES | Potency | activity, negative = inhibition
43 | COCCNc1ncnc2c1c(-c1ccccc1)cn2-c1ccc(C)c(Cl)c1 | inactive | 
44 | CCCc1c(C(=O)N/N=C(\C)CCc2ccc(OC)cc2)nnn1-c1nonc1N | inactive | 
45 | Cc1nn(-c2ccccc2)c(C)c1NC(=O)COC(=O)c1cc(Cl)ccc1O | inactive | 
46 | CC(=O)NC(=S)Nc1ccc(NC(=O)c2cccnc2)cc1 | inactive | 
47 | Nc1ccccc1Sc1ccc(C(F)(F)F)cc1[N+](=O)[O-] | 39.8 µM (active) | 
48 | CC(Sc1ncnc2c1cnn2-c1ccccc1)C(=O)Nc1ccc(N2CCOCC2)cc1 (configuration not stated) |  | 9% [at 0.501 µM]
49 | N#CC1(NC(=O)COC(=O)CSc2ccc(F)cc2)CCCCC1 | inactive | 
50 | CC(=O)Nc1ccc(S(=O)(=O)N2CCN(c3ccc([N+](=O)[O-])c(NCCN4CCOCC4)c3)CC2)cc1 | 70.8 µM (active) | 
51 | Cc1ccc(S(=O)(=O)c2c(Nc3cccc(Cl)c3)sc(C(=O)c3ccc4c(c3)OCO4)c2N)cc1 | inactive | 
52 | CCOC(=O)C1CCCN(S(=O)(=O)c2cc(-c3cc(C)no3)ccc2OC)C1 (configuration not stated) | inactive | 
53 | CN(CC(=O)NC(=O)Nc1ccccc1F)Cc1ccccc1 |  | 2.2% [at 0.501 µM]
54 | CN1/C(=c2/s/c(=C3/C(=O)N(c4ccccc4)NC3=Nc3ccccc3)n(C)c2=O)C(C)(C)c2ccccc21 | 10 µM (active) | 
55 | CC(C)(C)c1ccc(OC2=CS(=O)(=O)c3ccccc32)cc1 | inactive | 
56 | COc1ccc(NC(=O)c2sc(N)nc2-c2ccccc2)cc1 | inactive | 
57 | CC(Sc1nn(-c2ccc(Cl)cc2)c(=S)s1)C(=O)NCC1CCCO1 (configuration not stated) | inactive | 
58 | N#Cc1ccccc1Cn1cnc2nc3c(cc2c1=O)CCCC3 | inactive | 
59 | Cn1c(=NC(=O)CSCC(=O)N2CCCCC2)sc2ccccc21 | inactive | 
60 | COc1ccc(Nc2nc(Cl)nc(NCc3ccco3)n2)cc1 | inactive | 
61 | CN1CCN(S(=O)(=O)c2ccc(Nc3ccc(F)cc3)nc2)CC1 |  | -33.3% [at 102 µM]
62 | CC1(C)Oc2ccc3ccc(=O)oc3c2/C(=C/NCCO)C1=O | 35.5 µM (active) | 
